Hit rate of the full screen: of about 5,500 compounds, about 2,000 (36%) were called active. Inconclusive results (about 18%) are left out. Cut-off read from the data, not from the text of the source: active = normalized growth mostly below about 0.91 (no sharp cut-off); inconclusive = no clear call, values can overlap the other calls; inactive = mostly above about 0.92. The list shows a part of the results.
Test: chemical genetic growth profiling, strain panel (AID 1159580);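 note: tested at 20 µM; growth read once vehicle control cultures reached saturation at 30 °C; 1 = growth at the plate median or of vehicle wells; lower values mean less growth of the strain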
Settings: S. cerevisiae deletion strains, growth OD

Measured: normalized growth

CC1(C)Oc2ccc3ccc(=O)oc3c2CC1O (centres undefined)
inactive: locus YAL013W, strain DEP1, active compounds read low 0.994 | locus YAL021C, strain ccr4, active compounds read low 1 | locus YAL026C, strain drs2, active compounds read low 0.967 | locus YAL030W, strain snc1, active compounds read low 0.972 | locus YBL061C, strain skt5, active compounds read low 0.971 | locus YBR009C, strain hhf1, active compounds read low 0.94 | locus YBR021W, strain FUR4, active compounds read low 1.02 | locus YBR023C, strain chs3, active compounds read low 0.984 | locus YBR171W, strain sec66, active compounds read low 0.976 | locus YBR229C, strain ROT2, active compounds read low 0.998 | locus YBR231C, strain swc5, active compounds read low 0.976 | locus YBR279W, strain paf1, active compounds read low 0.987 | locus YCL011C, strain gbp2, active compounds read low 0.963 | locus YCL016C, strain dcc1, active compounds read low 0.988 | locus YCL029C, strain bik1, active compounds read low 1.01 | locus YCL061C, strain MRC1, active compounds read low 0.989 | locus YCL069W, strain vba3, active compounds read low 0.968 | locus YCR088W, strain abp1, active compounds read low 0.986 | locus YDL005C, strain med2, active compounds read low 0.975 | locus YDL035C, strain GPR1, active compounds read low 0.991 | locus YDL040C, strain nat1, active compounds read low 0.979 | locus YDL074C, strain BRE1, active compounds read low 1.01 | locus YDL101C, strain DUN1, active compounds read low 0.995 | locus YDL134C, strain PPH21, active compounds read low 0.974 | locus YDL185W, strain tfp1, active compounds read low 1.02 | locus YDL192W, strain arf1, active compounds read low 1.02 | locus YDR001C, strain nth1, active compounds read low 0.97 | locus YDR069C, strain doa4, active compounds read low 0.957 | locus YDR101C, strain arx1, active compounds read low 1.02 | locus YDR137W, strain rgp1, active compounds read low 0.99 | locus YDR150W, strain NUM1, active compounds read low 1.01 | locus YDR159W, strain sac3, active compounds read low 0.922 | locus YDR162C, strain NBP2, active compounds read low 0.978 | locus YDR195W, strain ref2 0.971 | locus YDR297W, strain sur2, active compounds read low 0.971 | locus YDR318W, strain mcm21, active compounds read low 0.977 | locus YDR334W, strain swr1, active compounds read low 0.982 | locus YDR335W, strain msn5, active compounds read low 0.993 | locus YDR388W, active compounds read low 1 | locus YDR392W, strain spt3, active compounds read low 0.91 | locus YDR502C, strain sam2, active compounds read low 0.994 | locus YEL003W, strain gim4, active compounds read low 0.977 | locus YEL037C, strain rad23, active compounds read low 0.982 | locus YEL061C, strain CIN8 (second series), active compounds read low 0.977 | locus YEL061C, strain CIN8, active compounds read low 0.992 | locus YER015W, strain faa2, active compounds read low 0.968 | locus YER016W, strain bim1, active compounds read low 0.996 | locus YER110C, active compounds read low 1.01 | locus YER111C, strain swi4, active compounds read low 0.982 | locus YER155C, strain BEM2 (second series), active compounds read low 0.956 | locus YER155C, strain BEM2, active compounds read low 1.01 | locus YER167W, strain BCK2, active compounds read low 0.978 | locus YFR010W, strain ubp6, active compounds read low 0.972 | locus YGL078C, strain dbp3, active compounds read low 0.999 | locus YGL086W, strain mad1, active compounds read low 1.04 | locus YGL167C, strain pmr1, active compounds read low 0.961 | locus YGL173C, strain kem1, active compounds read low 0.975 | locus YGL227W, strain vid30, active compounds read low 0.97 | locus YGL240W, strain doc1, active compounds read low 0.97 | locus YGL248W, strain PDE1, active compounds read low 0.998 | locus YGL253W, strain hxk2, active compounds read low 1 | locus YGR078C, strain PAC10, active compounds read low 0.999 | locus YGR135W, strain pre9, active compounds read low 0.978 | locus YGR252W, strain gcn5, active compounds read low 0.928 | locus YHR013C, strain ard1, active compounds read low 0.943 | locus YHR027C, strain rpn1, active compounds read low 0.973 | locus YHR030C, strain SLT2, active compounds read low 1 | locus YHR079C, strain IRE1 (second series), active compounds read low 1 | locus YHR094C, strain hxt1, active compounds read low 1.02 | locus YHR129C, strain ARP1, active compounds read low 1 | locus YHR142W, strain chs7, active compounds read low 0.996 | locus YHR200W, strain rpn10, active compounds read low 1.01 | locus YIL066C, strain RNR3, active compounds read low 1 | locus YIL073C, strain SPO22, active compounds read low 1.02 | locus YIL125W, strain kgd1, active compounds read low 1.02 | locus YIR030C, strain dcg1, active compounds read low 1.01 | locus YJL092W, strain hpr5, active compounds read low 0.989 | locus YJL095W, strain BCK1 (second series), active compounds read low 0.996 | locus YJL095W, strain BCK1, active compounds read low 0.986 | locus YJL115W, strain asf1, active compounds read low 0.984 | locus YJL129C, strain trk1, active compounds read low 0.977 | locus YJL134W, strain LCB3, active compounds read low 1 | locus YJL154C, strain vps35, active compounds read low 0.978 | locus YJL164C, strain tpk1, active compounds read low 1.01 | locus YJL166W, strain qcr8, active compounds read low 0.989 | locus YJL168C, strain set2, active compounds read low 1.01 | locus YJL187C, strain SWE1 (second series), active compounds read low 1.01 | locus YJL187C, strain SWE1, active compounds read low 0.976 | locus YJR043C, strain POL32, active compounds read low 0.995 | locus YKL009W, strain mrt4, active compounds read low 1.01 | locus YKL068W, active compounds read low 0.998 | locus YKL085W, strain MDH1 (second series), active compounds read low 1.01 | locus YKL085W, strain MDH1, active compounds read low 1.01 | locus YKL160W, strain elf1, active compounds read low 1.02 | locus YKR001C, strain vps1, active compounds read low 1.03 | locus YKR026C, strain gcn3, active compounds read low 0.957 | locus YKR091W, strain srl3, active compounds read low 0.965 | locus YLL001W, strain dnm1, active compounds read low 0.987 | locus YLL026W, active compounds read low 0.977 | locus YLL041C, strain sdh2, active compounds read low 0.989 | locus YLR027C, strain aat2, active compounds read low 0.982 | locus YLR039C, strain RIC1, active compounds read low 0.998 | locus YLR058C, strain SHM2, active compounds read low 0.992 | locus YLR102C, strain apc9, active compounds read low 1.01 | locus YLR221C, strain rsa3, active compounds read low 0.994 | locus YLR258W, strain gsy2, active compounds read low 0.971 | locus YLR262C, strain YPT6 (second series), active compounds read low 0.989 | locus YLR262C, strain YPT6, active compounds read low 0.956 | locus YLR268W, strain sec22, active compounds read low 1.05 | locus YLR320W, strain mms22, active compounds read low 0.998 | locus YLR330W, strain CHS5, active compounds read low 1 | locus YLR342W, strain FKS1 (second series), active compounds read low 1.02 | locus YLR342W, strain FKS1, active compounds read low 0.973 | locus YLR357W, strain rsc2, active compounds read low 0.961 | locus YLR370C, strain arc18, active compounds read low 0.976 | locus YLR371W, strain rom2, active compounds read low 1.01 | locus YLR384C, strain iki3, active compounds read low 0.976 | locus YLR418C, strain cdc73, active compounds read low 0.978 | locus YML016C, strain PPZ1, active compounds read low 1 | locus YML032C, strain rad52, active compounds read low 0.976 | locus YML120C, strain ndi1, active compounds read low 0.988 | locus YML124C, strain tub3, active compounds read low 0.994 | locus YMR058W, strain fet3, active compounds read low 0.979 | locus YMR078C, strain ctf18, active compounds read low 1.02 | locus YMR125W, strain sto1, active compounds read low 0.935 | locus YMR129W, active compounds read low 0.966 | locus YMR205C, strain PFK2, active compounds read low 0.941 | locus YMR223W, strain ubp8, active compounds read low 0.996 | locus YMR231W, strain pep5, active compounds read low 0.977 | locus YMR307W, strain GAS1, active compounds read low 1.04 | locus YNL067W, strain RPL9B, active compounds read low 1 | locus YNL071W, strain lat1, active compounds read low 0.988 | locus YNL209W, strain ssb2, active compounds read low 0.965 | locus YNL233W, strain BNI4, active compounds read low 1 | locus YNL248C, strain rpa49, active compounds read low 1.02 | locus YNL250W, strain rad50, active compounds read low 1.01 | locus YNL271C, strain bni1, active compounds read low 1.01 | locus YNL298W, strain CLA4, active compounds read low 1 | locus YNL307C, strain MCK1, active compounds read low 1.02 | locus YNL322C, strain KRE1 (second series), active compounds read low 0.967 | locus YNR049C, strain mso1, active compounds read low 0.97 | locus YNR052C, strain pop2, active compounds read low 1.02 | locus YOL006C, strain TOP1, active compounds read low 1.02 | locus YOL012C, strain htz1 0.905 | locus YOL147C, strain pex11, active compounds read low 1 | locus YOR001W, strain rrp6, active compounds read low 1.02 | locus YOR061W, strain CKA2, active compounds read low 1 | locus YOR069W, strain VPS5, active compounds read low 1 | locus YOR070C, strain gyp1, active compounds read low 0.987 | locus YOR080W, strain dia2, active compounds read low 0.975 | locus YOR083W, strain WHI5, active compounds read low 1.03 | locus YOR106W, strain vam3, active compounds read low 0.995 | locus YOR136W, strain idh2, active compounds read low 1.01 | locus YOR144C, strain elg1, active compounds read low 1 | locus YOR184W, strain ser1, active compounds read low 0.988 | locus YOR265W, strain rbl2, active compounds read low 0.987 | locus YOR270C, strain vph1, active compounds read low 1.02 | locus YOR290C, strain snf2, active compounds read low 0.924 | locus YOR316C, strain cot1, active compounds read low 1 | locus YPL051W, strain arl3, active compounds read low 1.02 | locus YPL078C, strain atp4, active compounds read low 1 | locus YPL106C, strain sse1, active compounds read low 0.95 | locus YPL240C, strain hsp82, active compounds read low 0.974 | locus YPL241C, strain CIN2, active compounds read low 0.996 | locus YPR119W, strain clb2, active compounds read low 0.997 | locus YPR141C, strain kar3, active compounds read low 1.01 | locus YPR163C, strain tif3, active compounds read low 1.01 | locus YPR167C, strain met16, active compounds read low 1 | strain wtn01, active compounds read low 1.05
